Screening data (PubChem)
The list is not random: actives were taken first. Their share in the collection is about 17%.
HT1080NT lethal – kills 2HG-producing HT-1080-NT fibrosarcoma cells. HT-1080-NT fibrosarcoma viability, CellTiter-Glo ATP luminescence, 48 h. Potency, µM (series often up to 46.1 µM), for inactives: at the top dose activity, negative = less viability, usual class: cytotoxic. actives 1.6% (n = 360,000);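 note: NT is the 2HG producing partner of a matched IDH1 knockdown line; 0% = DMSO-treated cells and -100% = media-only wells without cells; nearly all actives have a fitted effect of over 55% in size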
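Luminescent CellTiter-Glo readout after 48 hours of compound exposure at 37 degrees C defined viability of HT-1080-NT cells. Activity was normalized to DMSO wells and cell-free media wells; concentration-response curves were fitted and assigned curve classes.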
HT1080 IDH1KD tx – kills HT-1080 cells with IDH1 knockdown; HT-1080 IDH1 knockdown viability, ATP luminescence, 48 h; Potency, µM (titrated, usually from 46.1 µM), for the others: top-dose activity, negative = toxicity, most hits filed as cytotoxic; actives 2% (n = 360,000);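 note: 0% = DMSO wells and -100% = cell-free medium wells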
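HT-1080-IDH1KD cells (IDH1 knocked down), 750/well in RPMI with 5% FBS, treated with compound 48 h at 37 degrees C. Viability by CellTiter-Glo luminescence, normalised to DMSO and no-cell wells; concentration-response curves classed.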
DT40 TDP1 CPT – growth inhibition of DT40 Tdp1-/-;hTDP1 cells with camptothecin (screen for TDP1 inhibitors). actives 12% (n = 420,000). AID 686979. chicken DT40 Tdp1-/-;hTDP1 cells + 20 nM CPT, ATP luminescence, 48 h. Potency, µM (titrated, usually from 46.2 µM), for inactives: at the top dose activity change, negative = growth inhibition, actives largely listed as inhibitors; note: % is set by controls: 0 for no effect and ±100 for the full control effect; nearly all actives have a fitted effect of over 55% in size
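Cell growth measured by CellTiter-Glo luminescence after a minimum 48 h, 37 C compound exposure with 20 nM CPT in Tdp1-knockout DT40 cells stably expressing hTDP1, seeded 400/well; qHTS titration format.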
HepG2 tox – counter-screen for TGF-b inhibitors: cytotoxicity in HepG2 cells; HepG2 CAGA-GFP viability, ATP luminescence, 18 h; Potency, µM (top dose mostly 46.1 µM), inactives show at the highest dose activity change, negative = cytotoxicity, actives largely listed as cytotoxic; actives 0.76% (n = 410,000)
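CellTiter-Glo luminescence gave cytotoxicity after 18 hours at 37 degrees C. The cells were HepG2 CAGA-GFP in 1% FBS DMEM, stimulated with 500 pg/mL TGF-beta after compound addition. %Activity was normalised to no-cell wells (complete cell-killing) and DMSO (no toxicity), and curves were fitted and classified.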
TGFb SMAD3 inh – TGF-b pathway inhibition. Potency, µM (titrated, usually from 46.1 µM), for inactives: at the top dose activity, negative = inhibition, usual class: inhibitors. actives 1.2% (n = 410,000). AID 588855. HepG2 CAGA-GFP TGF-b/SMAD3 reporter, GFP fluorescence, 18 h; TGF-beta stimulated, 500 pg/mL final; note: % is set by controls: 0 for no effect and ±100 for the full control effect; nearly all actives have a fitted effect of over 65% in size
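Using HEPG2 CAGA-GFP reporter cells at 1000 cells/well, we pinned test compounds, stimulated with recombinant TGF-beta (500 pg/mL final) and measured total well GFP after 18 h.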
DT40 TDP1 no CPT – qHTS for Inhibitors of human tyrosyl-DNA phosphodiesterase 1 (TDP1): qHTS in cells in absence of CPT; DT40 Tdp1-/- hTDP1 cells, no CPT, ATP luminescence, 48 h; Potency, µM (titrated, usually from 46.2 µM), for inactives: at the top dose activity change, negative = growth inhibition, most hits filed as inhibitors; actives 15% (n = 420,000); AID 686978, 2013; note: % is set by controls: 0 for no effect and ±100 for the full control effect; nearly all actives have a fitted effect of over 55% in size
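A cellular qHTS used chicken DT40 cells lacking endogenous Tdp1 but carrying stably transfected human TDP1. Compounds were applied without camptothecin, and cell growth kinetics were judged by ATP-dependent luminescence after ≥48 hr.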
The depositor's hits bear a star; ? = inconclusive; / = no result shown. Calls come from the whole dose curve; as a rule, active = well fitted curve in the direction sought with a large enough effect; inconclusive = small, poorly fitted or top-dose-only effect, or another doubt; inactive = no such curve, though single readings can be large; an effect the other way counts as inactive or inconclusive. Potency is the fitted concentration of half-maximal effect.

SMILES | HT1080NT lethal | HT1080 IDH1KD tx | DT40 TDP1 CPT | HepG2 tox | TGFb SMAD3 inh | DT40 TDP1 no CPT
O=C(Nc1ccc2c(c1)OCCO2)C1CCCN(S(=O)(=O)c2cccc3nsnc23)C1 (configuration not stated) | 11% | -7% | ? | -24% | -30% | ?
CCOc1ccccc1CN1CCNC(=O)C1CC(=O)NC1CCCCCCC1 (configuration not stated) | -2% | -1% | 29µM* | -7% | 9% | ?
COc1ccc(N2CCN(CC(O)COC(c3ccc(F)cc3)c3ccc(F)cc3)CC2)cc1 (configuration not stated) | ? | -4% | 18µM* | -45% | ? | 29µM*
CCCCOCCCNC(=O)C[C@@H]1C[C@@]2(C(=O)OCC)CCCC=C2N(Cc2ccco2)C1=O | 16% | ? | -15% | / | / | ?
CCC1(c2ccc(Cl)cc2)NC(=O)N(CC(=O)NCc2ccc(F)cc2)C1=O (configuration not stated) | -24% | -10% | ? | -15% | -22% | 16µM*
COc1ccc(CC(N)c2csc(Nc3nccc(C(F)(F)F)n3)n2)cc1 (configuration not stated) | ? | ? | ? | -78% | ? | ?
O=C(c1cccc(Cl)c1)N1CCN(Cc2ccc3c(c2)OCO3)CC1 | 8% | 7% | 4% | -23% | -20% | -10%
O=C(CSc1nnc(CNc2ccc(F)cc2)o1)N1c2ccccc2Sc2ccccc21 | -20% | ? | 21µM* | 3% | -10% | 26µM*
CC1(Cc2ccc(OC(F)(F)F)cc2)C(=O)Nc2ccc(S(=O)(=O)NC3CCCCC3)cc21 (configuration not stated) | 13µM* | 12µM* | ? | 11µM* | ? | ?
CCC(=O)NC(c1cccs1)c1ccc2cccnc2c1O (configuration not stated) | ? | ? | 2.9µM* | 1% | 1µM* | 4.6µM*
CCC1CC=CC2C1C(=O)N(Cc1ccccc1)C2c1cc(C)ccc1F (configuration not stated) | / | / | / | -48% | ? | /
CCn1cc(C(=O)NCc2ccccc2)c(=O)c2cc(S(=O)(=O)N3CCc4ccccc4C3)ccc21 | / | / | ? | -16% | ? | ?
O=C(COC(=O)c1ccccc1NCCO)Nc1cc(C(F)(F)F)ccc1N1CCOCC1 | -4% | ? | 18µM* | -11% | -14% | ?
CCCS(=O)(=O)NC(=O)C1(C)CCCN(C(=O)c2cc(OC)ccc2Br)C1 (configuration not stated) | 10% | 1% | -4% | 1% | 0% | -2%
Cc1cccc2cc(CN(CC(C)C)S(=O)(=O)c3ccccc3)c(=O)[nH]c12 | 12% | -1% | ? | -13% | 8% | 23µM*
CC(C)c1onc(C(=O)N2CCN(c3ccccc3)CC2)c1[N+](=O)[O-] | 3% | 3% | -2% | -10% | -15% | 7%
O=C(NCCCn1ccnc1)c1cc(-c2cccs2)on1 | ? | ? | 4.6µM* | -25% | -24% | 4.6µM*
O=C(Cc1ccccc1F)Nc1cc(S(=O)(=O)N2CCCC2)ccc1Cl | 9% | 2% | -6% | 1% | 6% | 17%
COc1cccc(CNC(=O)c2ccc(-c3nc(COc4ccccc4)c(C)o3)cc2)c1 | / | / | 15µM* | 0% | -3% | 9.2µM*
CCN(CC)S(=O)(=O)c1ccc(N2CCOCC2)c(NC(=O)c2nn(C)c(=O)c3ccccc23)c1 | 2% | 4% | -11% | 3% | 2% | -1%
O=C(CN1CCSC1=O)Nc1ccc(N2CCOCC2)cc1 | 5% | 7% | 0% | -7% | 6% | -19%
COc1ccccc1C(=O)Nc1ccc2oc(-c3ccc(F)cc3)nc2c1 | -3% | -10% | 18µM* | -4% | -1% | ?
CCOc1ccc(-c2nc(C#N)c(N3CCN(C)CC3)o2)cc1 | 0% | -5% | -23% | 31% | -18% | -18%
